Experimental data as given in PubChem BioAssay (NCI).
About 79,000 compounds went through this panel and 15% of them were active in at least one assay; those are over-represented in the sample as a whole. Calls of active or inactive are those of the source. No stated cut-off is given here; in the data, active means growth inhibition above about 70%; inactive means the rest.

Assay: NCI Yeast Anticancer Drug Screen. Data for the rad52 strain (AID 147);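 further: 0% = growth of vehicle-treated control cultures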
Conditions: S. cerevisiae rad52 mutant growth inhibition, active compounds read high
Method: Growth inhibition of yeast strains with defined genetic alterations is measured as a screen for potential anti-cancer activity. Selected strains with alterations in DNA damage repair or cell cycle control were exposed to compounds and growth inhibition was measured relative to vehicle treated controls. The strain used in this assay is rad52

Measured: growth inhibition

CN(C)CC1CCCc2ccccc2C1=O (stereo not given)
inactive: at 1.2 µM -43% | at 3.7 µM -39% | at 11.0 µM -41% | at 33.0 µM 2%
active: at 100.0 µM 76%

CCC(NC(C)c1ccccc1)C(=O)c1ccc(OCc2ccccc2)c(OCc2ccccc2)c1 (stereo not given)
inactive: at 1.2 µM 0% | at 3.7 µM 7% | at 11.0 µM 0% | at 33.0 µM 6% | at 100.0 µM -18%

O=[N+]([O-])c1c(/C=N/Nc2ccccc2)oc(-c2ccc3c(c2)OCO3)c1-c1ccc2c(c1)OCO2
active: at 100.0 µM 88%
inactive: at 1.2 µM 0% | at 3.7 µM 6% | at 11.0 µM 20% | at 33.0 µM 67%

CCN1/C(=C/c2ccc3ccccc3[n+]2CC)C=Cc2ccccc21
active: at 11.0 µM 87% | at 33.0 µM 98% | at 100.0 µM 98%
inactive: at 1.2 µM -19% | at 3.7 µM -14%

OB(O)c1ccccc1C#Cc1ccccc1B(O)O
inactive: at 1.2 µM 2% | at 3.7 µM 7% | at 11.0 µM 24% | at 33.0 µM 59%
active: at 100.0 µM 95%

On1cnc(=S)c2[nH]cnc21
inactive: at 1.2 µM -28% | at 3.7 µM -27% | at 11.0 µM -29% | at 33.0 µM -26% | at 100.0 µM -35%

COc1cc(N(C)C)ccc1/C=C\c1ccnc2ccccc12
inactive: at 1.2 µM -5% | at 3.7 µM -7% | at 11.0 µM -6% | at 33.0 µM -5% | at 100.0 µM -10%

CC1(C)C(C=O)=CCC1CC(N)=O (stereo not given)
inactive: at 1.2 µM -1% | at 3.7 µM -1% | at 11.0 µM 0% | at 33.0 µM 7%
active: at 100.0 µM 80%
